About 1,700 (3.3%) of roughly 52,000 compounds were called active. The entries come from a sample that favours actives as a whole. Unmarked numbers belong to inactive results. Rule as the data show it: active = survival mostly below about 52% (no sharp cut-off); inactive = mostly above about 56%.
System: Wild type
Experiment: S. aureus survival, RN4220 and DeltatarO strains – OD600, teichoic acid synthesis inhibitors, primary screen (AID 463173)
Settings: S. aureus RN4220 wild type/DeltatarO growth, OD600, 18 h, hits give low values, screened at 18.75 µg/mL (by protocol)

| Structure (SMILES) | survival |
| --- | --- |
| Cc1ccc(C(=O)Nc2ccc(C(=O)O)cc2)cc1S(=O)(=O)Nc1ccccc1 | 73% |
| COc1ccc(NC(=O)c2c(NCc3cccs3)sc3c2CCCC3)cc1 | 80% |
| Cc1ccc(C(=O)NC(C)C)cc1C | 110% |
| COc1ccccc1C1c2c(-c3ccc(Cl)cc3)n[nH]c2C(=O)N1c1ccc(C)cc1 (stereo unspecified) | 85% |
| CCN1CCN(CCCNC(=O)c2cc3c(s2)-c2ccccc2OC3)CC1 | 84% |
| Clc1ccccc1CN1CCN(Cc2ccco2)CC1 | 101% |
| Fc1cccc(Cl)c1Cn1c(-c2cccs2)nc2ccccc21 | 26% (active) |
| Oc1c(C(c2ccc(F)cc2)N2CCN(Cc3ccccc3)CC2)sc2nc(-c3ccco3)nn12 (stereo unspecified) | 89% |
| Cc1ccccc1Nc1c(-c2ccsc2)nc2c(C)cccn12 | 0% (active) |
| COc1cccc(C2CC(=O)Nc3c2c(=O)n(C)c2nc4ccccc4n32)c1OC (stereo unspecified) | 67% |
| Cc1ccc(C)c(Nc2ncnc3c2cnn3-c2ccc(F)cc2)c1 | -3% (active) |
| COC(=O)c1ccccc1NC(=O)C1=C(C)C(=O)OC12CCCCCC2 | 91% |
| Cc1cc(C)cc(Oc2nc3c(C)cccn3c(=O)c2/C=C(\C#N)c2nc3ccccc3[nH]2)c1 | 69% |
| O=C(c1cc2ccccc2oc1=O)N1CCCCCC1 | 88% |
| COc1ccc(C(=O)N(Cc2cc(OC)c(OC)c(OC)c2)C2CCS(=O)(=O)C2)cc1Cl (stereo unspecified) | 86% |
| Cc1ccccc1NC(=O)c1c(NC(=O)C(C)Oc2cccc(Cl)c2)sc2c1CCCC2 (stereo unspecified) | 61% |
| COc1ccccc1NC(=O)c1cc2c(-c3ccccc3)nn(-c3ccccc3)c2s1 | 77% |
| COc1ccc2cc(CNc3ccccc3)c(=O)n(CC(=O)Nc3ccc(C)cc3C)c2c1 | -2% (active) |
| Nc1nn(-c2ccccc2)nc1C(=O)OCc1ccccc1 | 85% |
| CNC(=S)N(Cc1cccnc1)Cc1cc2cc(OC)ccc2[nH]c1=O | 112% |
| Cc1ccc(-c2cc3ncc4c(n3n2)-c2cc(Cl)ccc2OC4)cc1 | 97% |
| COCCNC(=O)Nc1ccc2c(c1)nc(C)n2C | 87% |
| CCc1ccc(NC(=O)c2ccc(F)c(S(=O)(=O)N(C)C3CCCCC3)c2)cc1 | 71% |

| Structure (SMILES) | survival |
| --- | --- |
| CCOc1ccc(NC(=O)Cn2cc(C(=O)c3ccc(C)c(C)c3)c(=O)c3cc(F)ccc32)cc1 | 89% |
| CCCSc1ncc(Cl)c(C(=O)Nc2ccc(S(=O)(=O)N(C)c3ccccc3)cc2)n1 | 84% |
| Cc1ccc(CNC(=O)C(C(C)C)N2Cc3ccccc3C2=O)cc1 (stereo unspecified) | 80% |
| CCCCn1c(Cc2ccccc2)nnc1SCC(=O)NC | 104% |
| CC(C)(C)NC(=O)c1oc2ccccc2c1NC(=O)c1ccc(F)cc1 | 73% |
| Nc1nc2nc(-c3ccc(Cl)cc3)cc(C(F)(F)F)n2n1 | 144% |
| O=C(CSc1nc(-c2ccccc2)cn1-c1ccccc1)Nc1ccccc1 | 68% |
| CCN(CC)S(=O)(=O)c1ccc2c(c1)N(CC(=O)Nc1ccc(F)cc1F)C(=O)C1CCCN21 (stereo unspecified) | 64% |
| CCN(CC)C(=O)CSc1nsc(SCC(=O)N(CC)CC)c1C#N | 102% |
| Fc1ccc(Nc2c(-c3ccccn3)nc3ccc(Cl)cn23)cc1 | 73% |
| CCn1c(CN2CCCCC2)nc2cc(NC(=O)COc3ccc(C(C)(C)C)cc3)ccc21 | 97% |
| CCOC(=O)c1cnc2cc(C(F)(F)F)ccc2c1N1CCN(c2ccc(F)cc2)CC1 | 58% |
| Cc1ccccc1-c1nnc(CN2CCN(c3cc(Cl)ccc3C)CC2)o1 | 86% |
| COC(=O)c1nnn(-c2cccc(C)c2)c1C(=O)OC | 77% |
| COc1ccccc1C(=O)Nc1ccc2oc(-c3cccc(Cl)c3Cl)nc2c1 | 100% |
| CCOC(=O)c1[nH]c2c(c1Cc1ccccc1C)C(=O)CC(c1ccccc1)C2 (stereo unspecified) | 95% |
| COc1ccc(CNC(=O)CSc2ncc3c(n2)-c2ccc(Cl)cc2N(Cc2ccccc2)S3(=O)=O)cc1 | 22% |
| Cc1ccc(Nc2c(-c3ccc(C)o3)nc3cccc(C)n23)cc1 | 21% (active) |
| COc1cc(NC(=O)N2CCC(CN3CCc4ccccc4C3)CC2)cc(OC)c1 | 81% |
| COc1cccc(-c2nnc(SCC(=O)N3c4ccccc4Sc4ccccc43)o2)c1 | 11% (active) |
| Cc1ccc2nc(N3CCN(c4ccc(F)cc4)CC3)c3nnnn3c2c1 | 14% (active) |
| Cc1ccc(N2CCN(C(=O)c3cn(C)c4ccc(S(=O)(=O)N5CCC(C)CC5)cc4c3=O)CC2C)cc1 (stereo unspecified) | 126% |
| CCc1ccc(CNc2ncc(-c3cccc(OC)c3)n2C)cc1 | 4% (active) |

| Structure (SMILES) | survival |
| --- | --- |
| Cc1ccc(CNC(=O)CCSCc2ccccc2F)cc1 | 74% |
| Cc1ccc(CN2C(=O)CN(C3CCC(C)CC3)C(=O)C2c2ccc(F)cc2)cc1 (stereo unspecified) | 119% |
| Cc1ccc(S(=O)(=O)Nc2nc3n(n2)C(c2ccc(Cl)cc2)C=C(c2ccccc2)N3)cc1 (stereo unspecified) | -4% (active) |
| COc1cccc(CNc2ccc3c(c2)ncn3C)c1OC | 121% |
| c1ccc(C(c2ccccc2)N2CCN(Cc3nnnn3Cc3ccc4c(c3)OCO4)CC2)cc1 | 105% |
| CC(C)(C)c1ccc(C(=O)NCC(c2ccco2)S(=O)(=O)c2ccc(F)cc2)cc1 (stereo unspecified) | 131% |
| O=C(NCCSCc1c(F)cccc1Cl)C1CCN(S(=O)(=O)Cc2ccccc2)CC1 | 87% |
| CCC(=O)C1=C(c2ccccc2)N(C(=O)CC)n2c(nnc2-c2ccccc2)S1 | -6% (active) |
| Cc1cccc(-n2cnc3cc(C(=O)NCc4ccccc4Cl)ccc32)c1 | 68% |
| Cc1nn(-c2nc(-c3ccccc3)cc(C(F)(F)F)n2)c(C)c1Cl | -3% (active) |
| Cc1cc(Br)cc2c1N(Cc1ccccc1OC(C)C)C(=O)C2=O | 26% (active) |
| O=C(CSc1nc(-c2ccccc2)cc(=O)[nH]1)c1ccccc1 | 119% |
| CC(C)c1nnc(NC(=O)c2nc(SCc3ccc(F)cc3)ncc2Cl)s1 | 58% |
| CC1CN(C(=O)C(C)Sc2nc(-c3ccccc3)cc(C(F)(F)F)n2)CC(C)O1 (stereo unspecified) | 101% |
| COc1ccccc1N1CCN(S(=O)(=O)c2c(C)nc3sc(C)c(C)n3c2=O)CC1 | 85% |
| COCCCNC(=O)CSc1nc2cc3c(cc2c(=O)n1CCCCCC(=O)NCc1ccc(OC)cc1)OCO3 | 1% (active) |
| CCOC(=O)c1ccc(N2C(=O)c3n[nH]c(C)c3C2c2ccc(CC)cc2)cc1 (stereo unspecified) | 82% |
| CC(C)Nc1nc2c(-c3cccc(Br)c3)nnn2c2ccccc12 | 74% |
| COc1ccc(NC(=O)N2CCc3c([nH]c4ccc(OC)cc34)C2c2ccc(OC)cc2)cc1 (stereo unspecified) | 93% |
| CCOC(=O)c1cnc2c(ccc3ccccc32)c1Nc1ccccc1OC | 69% |
| Cc1cccn2c(=O)c3cc(C(=O)Nc4ccc(Cl)c(Cl)c4)sc3nc12 | 71% |
| Cc1ccc(OCCCCn2cnc3ccccc32)cc1 | 29% (active) |
| O=C(NCC(c1ccc2c(c1)OCO2)N1CCN(c2ccc(F)cc2)CC1)c1cccc([N+](=O)[O-])c1 (stereo unspecified) | 83% |

| Structure (SMILES) | survival |
| --- | --- |
| CCOC(=O)c1ccc(-n2c(C)nc3c(cnn3-c3ccc(Cl)cc3)c2=O)cc1 | 71% |
| CCOC(=O)C1=C(CN2CCN(c3ccccc3)CC2)NC(=O)NC1c1ccc(C)cc1 (stereo unspecified) | 127% |
| COC(=O)c1ccccc1NC(=O)Cn1c(=O)n(-c2cccc(OC)c2)c(=O)c2c(C)c(C(=O)N(C)C)sc21 | 121% |
| COC(=O)c1ccc(NC(=O)c2cc(S(=O)(=O)N3CCOCC3)cn2C)cc1 | 84% |
| CC(C)OCCCNC(=O)Cc1ccc(NC(=O)N2CCCCc3ccccc32)cc1 | 77% |
| COc1ccc(-c2nc(-c3ccccc3)c(-c3ccc(F)cc3)[nH]2)c(OC)c1C | 15% (active) |
| O=C(Nc1ccccc1Cl)c1sc2cccc(Cl)c2c1Cl | 72% |
| CCOc1ccc(C(=O)Nc2ccc(OCc3cc(=O)n4cccc(C)c4n3)cc2)cc1 | 14% (active) |
| Cc1ccc(N(C)C(=O)C2CCCN(c3ncnc4c3nc3n4CCCCC3)C2)cc1C (stereo unspecified) | 127% |
| CC(=O)c1[nH]c(C)c(C(=O)NCCc2ccc(C)cc2)c1C | 88% |
| COC(=O)CSc1nc(N)c(C#N)c(-c2ccccc2)c1C#N | 112% |
| Cc1cccc(NC(=O)Cn2c(=O)sc3ccccc32)c1 | 119% |
| CC(C)S(=O)(=O)c1oc(-c2ccc(F)cc2)nc1S(=O)(=O)c1ccc(F)cc1 | 26% |
| Cc1ccc(Cn2c(C(=O)O)c(CNC3CCCCCC3)c3ccc(C)cc32)cc1 | 74% |
| CCOC(=O)Cn1c(=O)sc2ccccc21 | 116% |
| O=C(NCCc1ccccc1)c1cc(-c2ccc(Cl)cc2)on1 | 101% |
| CC(C)c1ccc(NS(=O)(=O)c2ccc3[nH]cc(C(=O)NC4CCCC4)c(=O)c3c2)cc1 | 7% (active) |
| Nc1ccc2c(c1)ncn2CCO | 115% |
| O=C(Nc1c(C(=O)N2CCN(c3ccccc3)CC2)oc2ccccc12)c1ccco1 | 10% (active) |
| CCCCCCC1CCC(C(=O)NC(C(=O)O)C(C)C)CC1 (stereo unspecified) | 59% |
| CCOC(=O)c1cccc(NC(=O)CCc2c(C)nn(-c3ccc(N4CCCCC4)nn3)c2C)c1 | 95% |
| Cc1cc2nsnc2c(S(=O)(=O)NCC(=O)O)c1C | 99% |
